This note sets out measurements from PubChem BioAssay (NCI).

The structures appear in SMILES notation. The panel holds about 79,000 compounds, 15% with a hit somewhere; the sample as a whole holds those more often. Calls of active or inactive are those of the source. Rule as the data show it: active = growth inhibition above about 70%; inactive = the rest.

A short description of the first experiment: NCI Yeast Anticancer Drug Screen. Data for the bub3 strain (AID 167). Particulars: S. cerevisiae bub3 mutant strain, at 50.0 µM, active compounds read high. The procedure, abridged:
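Screening used yeast with an engineered genetic alteration affecting cell cycle control. Compound-exposed cultures were compared with vehicle cultures, and reduced growth was taken as inhibition.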
For `CCCCCCCCCCS(=O)(=O)Nc1ccc(C(=O)NN)cc1`, the growth inhibition was 79% (active).

For `ON(C(=Nc1ccc(Cl)cc1)c1ccccc1)c1ccccc1`, the growth inhibition was 98.8% (active).

With `Cc1ccc(-c2c(N)[n+]([O-])c3ccccc3[n+]2[O-])cc1`, the growth inhibition is 99.2% (active).

On to `NC(=O)C12OC3CC(CC(C3)O1)O2`, for which the growth inhibition is 2.75% (inactive).

With `C=C(C)[P+](C)(c1ccccc1)c1ccccc1`, the growth inhibition was -9.3% (inactive).

Turning to `CCC(C)SC1SCC2C(=O)N(C)C3(CC3C)C(=O)OCC(NC(=O)c3nc4ccccc4cc3O)C(=O)NC(C)C(=O)N(C)C1C(=O)N(C)C1(CC1C)C(=O)OCC(NC(=O)c1nc3ccccc3cc1O)C(=O)NC(C)C(=O)N2C` (stereo not given), the growth inhibition was 91.2% (active).

As to `COc1ccc2ccc(=O)oc2c1CC=C(C)C`, the growth inhibition is 62% (inactive).

Take `O=c1ccn(C2OC(COC(c3ccccc3)(c3ccccc3)c3ccccc3)C(O)C2O)c(=O)[nH]1` (stereo not given): the growth inhibition is 91.8% (active).

Consider `O=C1C(=O)C(Cc2ccccc2)(c2ccccc2)C(=O)N1c1ccccc1` (stereo not given), for which the growth inhibition was 10.3% (inactive).

Regarding `CCC(O)C(O)(c1ccccc1)c1nc2ccccc2s1` (stereo not given), the growth inhibition is -2.65% (inactive).

For the molecule `c1ccc(-n2ncc3ccc4cccn4c32)cc1`, the growth inhibition was 91.3% (active).

With `O=C(c1ccc([N+](=O)[O-])cc1)C(Br)C(Br)c1ccnc2ccccc12` (stereo not given), the growth inhibition was 98.8% (active).

Take `[Cl][Sn]1([Cl])[CH2]CC[CH2][Sn]([Cl])([Cl])[CH2]CC[CH2][Sn]([Cl])([Cl])[CH2]CC[CH2][Sn]([Cl])([Cl])[CH2]CC[CH2]1`: the growth inhibition was 70.9% (active).

With `Nc1ccc(O)c(=O)cc1`, the growth inhibition is 76.6% (active).

Consider `CC(C)c1cc(C(=O)[O-])c(O)c(C(C)C)c1.CC(C)c1cc(C(=O)[O-])c(O)c(C(C)C)c1.CC(C)c1cc(C(=O)[O-])c(O)c(C(C)C)c1.CC(C)c1cc(C(=O)[O-])c(O)c(C(C)C)c1.CC(C)c1cc(C(=O)[O-])c(O)c(C(C)C)c1.CC(C)c1cc(C(=O)[O-])c(O)c(C(C)C)c1.[Cu+2].[Mn+2].[Mn+2]`, for which the growth inhibition is 55% (inactive).

Turning to `CC1=C(C(=O)Nc2cccc(C(F)(F)F)c2)C(c2ccccc2F)C(C(=O)Nc2cccc(C(F)(F)F)c2)=C(C)N1`, the growth inhibition was 85.2% (active).

As for `O=C(c1ccccc1)C(C(=O)c1ccccc1)c1ccc2ccccc2n1`, the growth inhibition is 19.1% (inactive).

For `NC(=S)N1N=C2c3ccccc3CC[C@H]2[C@@H]1c1cccs1`, the growth inhibition is 60.2% (inactive).

For the molecule `O=CC(O)CN1CCCC1` (stereo not given), the growth inhibition is 12.7% (inactive).

In the case of `CCCCCN(CCCCC)CC(C)(C)C(O)c1ccc(OC)c2ccccc12` (stereo not given), the growth inhibition is 33.2% (inactive).

As to `CSC(=S)n1nc(-c2cccs2)c(N=Nc2ccccc2)c1C(F)(F)F`, the growth inhibition was 78% (active).

Regarding `CC(O)C1CCCC[N+]1(C)C` (stereo not given), the growth inhibition was 9.45% (inactive).

As to `CCCCCCCCCCCC(=O)N(CCOC(=O)c1ccco1)CCOC(=O)c1ccco1`, the growth inhibition is 97.8% (active).

Regarding `CCOC(=O)NC(=S)Nc1ccsc1`, the growth inhibition is 24.8% (inactive).

With `O=C(O)c1ccc(C(O)(c2ccccc2)c2ccccc2)cc1`, the growth inhibition is 77.7% (active).

Take `N#CSCCSCc1ccc(Cl)cc1`: the growth inhibition was 99.5% (active).

`CN(/N=C\c1ccc(Cl)cc1)C(c1ccc(Cl)cc1)N(C)/N=C/c1ccc(Cl)cc1` (stereo not given): the growth inhibition is 16.6% (inactive).

Regarding `CC(C)(C)[Si](C)(C)OCC1OC(n2cc(I)c(N)nc2=O)C(O[Si](C)(C)C(C)(C)C)C1O[Si](C)(C)C(C)(C)C` (stereo not given), the growth inhibition was 38.4% (inactive).

As to `O=C1C(=O)c2cc(Br)cc([N+](=O)[O-])c2-c2ccc(Br)cc21`, the growth inhibition is 98.3% (active).

As to `C(=NCCc1ccccc1)c1ccccc1B1OB(c2ccccc2C=NCCc2ccccc2)OB(c2ccccc2C=NCCc2ccccc2)O1`, the growth inhibition was 99.7% (active).

`O=[N+]([O-])c1ccc(-c2ccccc2Cl)c([N+](=O)[O-])c1`: the growth inhibition was 95.8% (active).

In the case of `CC12CCC(=O)C=C1CCC1C2CCC2(C)C(c3cnc[nH]3)CCC12` (stereo not given), the growth inhibition is 69.5% (inactive).

Consider `COc1cccc(C2CC(C)(O)Oc3cc4c(cc32)OCO4)c1` (stereo not given), for which the growth inhibition was 46.4% (inactive).

On to `N/C(=N\N=C\c1cc(I)cc(I)c1O)NO`, for which the growth inhibition is 96.7% (active).

For the molecule `Cc1ccc2nn(-c3ccc(O)cc3)nc2c1`, the growth inhibition was 74.5% (active).

Take `COC(=O)C1=C(NC(=O)Nc2ccc(Cl)cc2)OC(C)(C)C1c1ccc(Cl)cc1` (stereo not given): the growth inhibition was 95.4% (active).

In the case of `CCCC/C=C\CCCCCCCCCC1=C(O)C(=O)C=C(OC)C1=O`, the growth inhibition was 63% (inactive).

For the molecule `Cc1nn(C(=O)c2ccccc2O)c2c1C(c1ccco1)SC(N)=N2` (stereo not given), the growth inhibition is 69% (inactive).

Take `CC1=C(CO)C(=O)O[C@@H]([C@@H](C)[C@H]2CC[C@H]3[C@@H]4C[C@@H](O)C5=CC=CC(=O)[C@]5(C)[C@H]4CC[C@]23C)C1`: the growth inhibition is 60.6% (inactive).

Turning to `O=C(CNC(=O)Nc1ccc(NC(=O)NCC(=O)Nc2ccc(C3=NCCN3)cc2)cc1)Nc1ccc(C2=NCCN2)cc1`, the growth inhibition was 96.4% (active).

The nature of another experiment: NCI Yeast Anticancer Drug Screen. Data for the mlh1 rad18 strain (AID 175). Particulars: S. cerevisiae mlh1 rad18 strain growth inhibition; at 5.0 µM (retest, dose inferred, filed as 0.5); active compounds read high. Put shortly:
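Inhibition values reflect reduced growth of mutant yeast versus vehicle-treated controls following compound exposure; the mutations affect DNA damage repair.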
Regarding `CCCCCCCCCCS(=O)(=O)Nc1ccc(C(=O)NN)cc1`, the growth inhibition is 69% (inactive).

In the case of `ON(C(=Nc1ccc(Cl)cc1)c1ccccc1)c1ccccc1`, the growth inhibition was 9% (inactive).

On to `Cc1ccc(-c2c(N)[n+]([O-])c3ccccc3[n+]2[O-])cc1`, for which the growth inhibition was 81% (active).

In the case of `NC(=O)C12OC3CC(CC(C3)O1)O2`, the growth inhibition is 9% (inactive).

`C=C(C)[P+](C)(c1ccccc1)c1ccccc1`: the growth inhibition was -4% (inactive).

For `CCC(C)SC1SCC2C(=O)N(C)C3(CC3C)C(=O)OCC(NC(=O)c3nc4ccccc4cc3O)C(=O)NC(C)C(=O)N(C)C1C(=O)N(C)C1(CC1C)C(=O)OCC(NC(=O)c1nc3ccccc3cc1O)C(=O)NC(C)C(=O)N2C` (stereo not given), the growth inhibition was 94% (active).

Regarding `COc1ccc2ccc(=O)oc2c1CC=C(C)C`, the growth inhibition is 13% (inactive).

For `O=c1ccn(C2OC(COC(c3ccccc3)(c3ccccc3)c3ccccc3)C(O)C2O)c(=O)[nH]1` (stereo not given), the growth inhibition is 31% (inactive).

Consider `O=C1C(=O)C(Cc2ccccc2)(c2ccccc2)C(=O)N1c1ccccc1` (stereo not given), for which the growth inhibition is 1% (inactive).

Consider `CCC(O)C(O)(c1ccccc1)c1nc2ccccc2s1` (stereo not given), for which the growth inhibition was 0% (inactive).

For `c1ccc(-n2ncc3ccc4cccn4c32)cc1`, the growth inhibition was 12% (inactive).

On to `O=C(c1ccc([N+](=O)[O-])cc1)C(Br)C(Br)c1ccnc2ccccc12` (stereo not given), for which the growth inhibition was 18% (inactive).

For the molecule `[Cl][Sn]1([Cl])[CH2]CC[CH2][Sn]([Cl])([Cl])[CH2]CC[CH2][Sn]([Cl])([Cl])[CH2]CC[CH2][Sn]([Cl])([Cl])[CH2]CC[CH2]1`, the growth inhibition was -2% (inactive).

Regarding `Nc1ccc(O)c(=O)cc1`, the growth inhibition is -2% (inactive).

On to `CC(C)c1cc(C(=O)[O-])c(O)c(C(C)C)c1.CC(C)c1cc(C(=O)[O-])c(O)c(C(C)C)c1.CC(C)c1cc(C(=O)[O-])c(O)c(C(C)C)c1.CC(C)c1cc(C(=O)[O-])c(O)c(C(C)C)c1.CC(C)c1cc(C(=O)[O-])c(O)c(C(C)C)c1.CC(C)c1cc(C(=O)[O-])c(O)c(C(C)C)c1.[Cu+2].[Mn+2].[Mn+2]`, for which the growth inhibition was 39% (inactive).

For `CC1=C(C(=O)Nc2cccc(C(F)(F)F)c2)C(c2ccccc2F)C(C(=O)Nc2cccc(C(F)(F)F)c2)=C(C)N1`, the growth inhibition was 47% (inactive).

Turning to `O=C(c1ccccc1)C(C(=O)c1ccccc1)c1ccc2ccccc2n1`, the growth inhibition is -2% (inactive).

In the case of `NC(=S)N1N=C2c3ccccc3CC[C@H]2[C@@H]1c1cccs1`, the growth inhibition is -17% (inactive).

On to `O=CC(O)CN1CCCC1` (stereo not given), for which the growth inhibition is 1% (inactive).

Consider `CCCCCN(CCCCC)CC(C)(C)C(O)c1ccc(OC)c2ccccc12` (stereo not given), for which the growth inhibition was -2% (inactive).

Regarding `CSC(=S)n1nc(-c2cccs2)c(N=Nc2ccccc2)c1C(F)(F)F`, the growth inhibition is 1% (inactive).

Take `CC(O)C1CCCC[N+]1(C)C` (stereo not given): the growth inhibition is -17% (inactive).

For `CCCCCCCCCCCC(=O)N(CCOC(=O)c1ccco1)CCOC(=O)c1ccco1`, the growth inhibition was 34% (inactive).

Consider `CCOC(=O)NC(=S)Nc1ccsc1`, for which the growth inhibition is -7% (inactive).

As for `O=C(O)c1ccc(C(O)(c2ccccc2)c2ccccc2)cc1`, the growth inhibition was 3% (inactive).

On to `N#CSCCSCc1ccc(Cl)cc1`, for which the growth inhibition is 6% (inactive).

Consider `CN(/N=C\c1ccc(Cl)cc1)C(c1ccc(Cl)cc1)N(C)/N=C/c1ccc(Cl)cc1` (stereo not given), for which the growth inhibition was -3% (inactive).

As to `CC(C)(C)[Si](C)(C)OCC1OC(n2cc(I)c(N)nc2=O)C(O[Si](C)(C)C(C)(C)C)C1O[Si](C)(C)C(C)(C)C` (stereo not given), the growth inhibition is 33% (inactive).

As for `O=C1C(=O)c2cc(Br)cc([N+](=O)[O-])c2-c2ccc(Br)cc21`, the growth inhibition is 89% (active).

Take `C(=NCCc1ccccc1)c1ccccc1B1OB(c2ccccc2C=NCCc2ccccc2)OB(c2ccccc2C=NCCc2ccccc2)O1`: the growth inhibition is 92% (active).

For `O=[N+]([O-])c1ccc(-c2ccccc2Cl)c([N+](=O)[O-])c1`, the growth inhibition is 5% (inactive).

With `CC12CCC(=O)C=C1CCC1C2CCC2(C)C(c3cnc[nH]3)CCC12` (stereo not given), the growth inhibition is 41% (inactive).

With `COc1cccc(C2CC(C)(O)Oc3cc4c(cc32)OCO4)c1` (stereo not given), the growth inhibition is -14% (inactive).

For the molecule `N/C(=N\N=C\c1cc(I)cc(I)c1O)NO`, the growth inhibition is 24% (inactive).

Consider `Cc1ccc2nn(-c3ccc(O)cc3)nc2c1`, for which the growth inhibition was 12% (inactive).

As for `COC(=O)C1=C(NC(=O)Nc2ccc(Cl)cc2)OC(C)(C)C1c1ccc(Cl)cc1` (stereo not given), the growth inhibition is 85% (active).

`CCCC/C=C\CCCCCCCCCC1=C(O)C(=O)C=C(OC)C1=O`: the growth inhibition was 71% (active).

With `Cc1nn(C(=O)c2ccccc2O)c2c1C(c1ccco1)SC(N)=N2` (stereo not given), the growth inhibition was 11% (inactive).

For the molecule `CC1=C(CO)C(=O)O[C@@H]([C@@H](C)[C@H]2CC[C@H]3[C@@H]4C[C@@H](O)C5=CC=CC(=O)[C@]5(C)[C@H]4CC[C@]23C)C1`, the growth inhibition is -22% (inactive).

Turning to `O=C(CNC(=O)Nc1ccc(NC(=O)NCC(=O)Nc2ccc(C3=NCCN3)cc2)cc1)Nc1ccc(C2=NCCN2)cc1`, the growth inhibition was 4% (inactive).
